Results published in PubChem BioAssay (NCI).
About 79,000 compounds went through this panel and 15% of them were active in at least one assay; those are over-represented in the sample as a whole. Active and inactive are the calls of the source. Cut-off read from the data, not from the text of the source: active = growth inhibition above about 70%; inactive = the rest.

Legend:
[1] = NCI Yeast Anticancer Drug Screen. Data for the rad52 strain (AID 147);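 note: 0% = growth of vehicle-treated control cultures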; conditions: S. cerevisiae rad52 mutant growth inhibition, active compounds read high
Summary of the method: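 Here a repair-compromised yeast strain receives each compound; its growth is then quantified and normalised to vehicle-only controls.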

[2] = NCI Yeast Anticancer Drug Screen. Data for the wt1 strain (AID 149);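 note: 0% = growth of vehicle-treated wt1 cultures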; conditions: S. cerevisiae wt1 strain (SPY 50644) growth inhibition, active compounds read high
Summary of the method: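 wt1 strain grown with compound or vehicle; inhibition taken from the growth difference.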

[3] = NCI Yeast Anticancer Drug Screen. Data for the rad50EPP+ strain (AID 151);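 note: 0% = growth of vehicle-treated control cultures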; conditions: S. cerevisiae rad50 mutant strain, active compounds read high
Summary of the method: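 Read-out is yeast growth inhibition relative to vehicle; cells used were the rad50EPP+ strain.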

[4] = NCI Yeast Anticancer Drug Screen. Data for the mgt1 strain (AID 153); conditions: S. cerevisiae mgt1 mutant growth inhibition, active compounds read high
Summary of the method: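 Measured: inhibition of mgt1 yeast growth by compound, normalized to vehicle-treated cultures.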

[5] = NCI Yeast Anticancer Drug Screen. Data for the rad50 strain (AID 155);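 note: 0% = growth of vehicle-only cultures of the same strain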; conditions: S. cerevisiae rad50 strain growth inhibition, active compounds read high
Summary of the method: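 DNA repair mutant yeast, compound exposure, growth read-out; inhibition is taken relative to vehicle.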

[6] = NCI Yeast Anticancer Drug Screen. Data for the mec2-1 strain (AID 157); conditions: S. cerevisiae mec2-1 strain, active compounds read high
Summary of the method: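 Using mec2-1 yeast: add compound, measure growth, express inhibition versus vehicle-treated cultures.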

[7] = NCI Yeast Anticancer Drug Screen. Data for the sgs1 mgt1 strain (AID 161);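 note: 0% = growth of cultures given vehicle only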; conditions: S. cerevisiae sgs1 mgt1 strain, active compounds read high
Summary of the method: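 Yeast cells carrying a defined DNA-repair defect were exposed to test compounds. Growth inhibition was measured relative to vehicle-treated controls.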

[8] = NCI Yeast Anticancer Drug Screen. Data for the CLN2oe strain (AID 163);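 note: 0% = growth of vehicle-only control cultures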; conditions: S. cerevisiae CLN2oe strain, active compounds read high
Summary of the method: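 Whole-cell yeast growth assay. A strain engineered for altered cell-cycle control received compound, and inhibition relative to vehicle-treated cultures was recorded.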

[9] = NCI Yeast Anticancer Drug Screen. Data for the cln2 rad14 strain (AID 165);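 note: 0% = growth equal to vehicle treated cultures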; conditions: S. cerevisiae cln2 rad14 strain, active compounds read high
Summary of the method: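 Yeast strain cln2 rad14, bearing defects in cell cycle control and DNA repair, serves as the test system; values reflect growth inhibition compared with vehicle.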

[10] = NCI Yeast Anticancer Drug Screen. Data for the bub3 strain (AID 167); conditions: S. cerevisiae bub3 mutant strain, active compounds read high
Summary of the method: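 In this screen, a yeast mutant lacking normal mitotic checkpoint function is challenged with compound. Relative growth versus vehicle gives the inhibition value.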

[11] = NCI Yeast Anticancer Drug Screen. Data for the wt2 strain (AID 169);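 note: 0% = growth of vehicle-treated yeast cultures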; conditions: S. cerevisiae wt2 strain growth inhibition, active compounds read high
Summary of the method: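 Treated yeast vs. vehicle-treated yeast: growth inhibition determined.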

[12] = NCI Yeast Anticancer Drug Screen. Data for the mlh1 strain (AID 171);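 note: 0% = growth of vehicle-treated control cultures of the same strain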; conditions: S. cerevisiae mlh1 strain growth inhibition, active compounds read high
Summary of the method: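 A yeast strain with a defined genetic lesion serves as the test organism. Cultures receive compound or vehicle, and growth is measured.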

[13] = NCI Yeast Anticancer Drug Screen. Data for the sgs1 strain (AID 173);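 note: 0% = growth of vehicle-only control cultures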; conditions: S. cerevisiae sgs1 mutant, active compounds read high
Summary of the method: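 A genetically defined yeast mutant is incubated with the test compound, and its growth is compared to that of the same strain given vehicle.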

[14] = NCI Yeast Anticancer Drug Screen. Data for the mlh1 rad18 strain (AID 175); conditions: S. cerevisiae mlh1 rad18 strain growth inhibition, active compounds read high
Summary of the method: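 Steps: expose repair-defective yeast to compound; measure growth; express inhibition against vehicle-treated controls.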

[15] = NCI Yeast Anticancer Drug Screen. Data for the rad18 strain (AID 177); conditions: S. cerevisiae rad18 mutant growth inhibition, active compounds read high
Summary of the method: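 Measured value is growth inhibition of a yeast strain bearing a DNA repair alteration, referenced to vehicle-treated cells.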

[16] = at 5.0 µM (retest, dose inferred, filed as 0.5)
[17] = at 50.0 µM (retest, dose inferred, filed as 5.0)

Measured: growth inhibition

O=C1c2cccc3cccc(c23)C(=O)N1CCNCCN1C(=O)c2cccc3cccc(c23)C1=O
active: [5]; [17] 84% | [5]; at 50.0 µM 86.1%
inactive: [1]; at 1.2 µM 1% | [1]; at 3.7 µM 3% | [1]; at 11.0 µM 5% | [1]; at 33.0 µM 14% | [1]; at 100.0 µM 34% | [2]; at 1.2 µM 0% | [2]; at 3.7 µM 0% | [2]; at 11.0 µM -1% | [2]; at 33.0 µM 1% | [2]; at 100.0 µM 5% | [3]; at 1.2 µM -1% | [3]; at 3.7 µM 0% | [3]; at 11.0 µM 0% | [3]; at 33.0 µM 2% | [3]; at 100.0 µM 10% | [4]; at 1.2 µM -3% | [4]; at 3.7 µM 0% | [4]; at 11.0 µM -1% | [4]; at 33.0 µM 1% | [4]; at 100.0 µM 2% | [5]; at 1.2 µM 1% | [5]; at 3.7 µM 3% | [5]; [16] 19% | [5]; at 11.0 µM 6% | [5]; at 33.0 µM 21% | [5]; at 100.0 µM 53% | [6]; at 1.2 µM -3% | [6]; at 3.7 µM -4% | [6]; [16] 6% | [6]; at 11.0 µM -3% | [6]; at 33.0 µM 2% | [6]; [17] 4% | [6]; at 50.0 µM 26.4% | [6]; at 100.0 µM 5% | [7]; [16] 5% | [7]; [17] 10% | [7]; at 50.0 µM 15.5% | [8]; at 1.2 µM -1% | [8]; at 3.7 µM -2% | [8]; at 11.0 µM 4% | [8]; at 33.0 µM -1% | [8]; at 100.0 µM -1% | [9]; [16] 6% | [9]; [17] 6% | [9]; at 50.0 µM 15.9% | [10]; at 1.2 µM 0% | [10]; at 3.7 µM 1% | [10]; [16] 2% | [10]; at 11.0 µM -2% | [10]; at 33.0 µM -4% | [10]; [17] 1% | [10]; at 50.0 µM 0.65% | [10]; at 100.0 µM -3% | [11]; at 1.2 µM 0% | [11]; at 3.7 µM 0% | [11]; at 11.0 µM 0% | [11]; at 33.0 µM 1% | [11]; at 100.0 µM 5% | [12]; at 1.2 µM 0% | [12]; at 3.7 µM -3% | [12]; at 11.0 µM -1% | [12]; at 33.0 µM 0% | [12]; at 100.0 µM 2% | [13]; at 1.2 µM -1% | [13]; at 3.7 µM -2% | [13]; at 11.0 µM -1% | [13]; at 33.0 µM -1% | [13]; at 100.0 µM 4% | [14]; [16] 4% | [14]; [17] 18% | [14]; at 50.0 µM 7.55% | [15]; at 1.2 µM -3% | [15]; at 3.7 µM -2% | [15]; at 11.0 µM -1% | [15]; at 33.0 µM -1% | [15]; at 100.0 µM 6%
